From ChEMBL document CHEMBL1201862, “PubChem BioAssay data set” (2004)
Screen size: about 56,000 sequences; about 5,400 (9.6%) were called active. Cut-off read from the data, not from the text of the source: active = GI50 up to about 1.1 µM and inactive = higher. This excerpt belongs to a sample that is enriched for actives. Measured potencies and affinities stand elsewhere.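 These data come from cells grown in 96-well plates and exposed to compound for 48 hours at five concentrations. GI50 = concentration required for 50% inhibition of growth.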

What follows are substances tested on K562 (assay: NCI tumour cell line growth inhibition, 48 h).
“[Bis(aminomethyl)pentamethylenesilane]dichloropaltinum(II), CHEMBL2146202” gave a GI50 of 3.47 µM.
Work on “[Bis(aminomethyl)tetramethylenesilane]dichloropaltinum(II), CHEMBL2146205” yielded a GI50 of 10.2 µM.
“[Bis(aminomethyl)tetramethylenesilane]tetrachloropaltinum(IV), CHEMBL2146189” was tested, and the GI50 was 2.57 µM.
For “cis-Bis[[(trimethylsilyl)methyl]amino]tetrachloroplatinum(IV), CHEMBL2146191”, the GI50 was 2.92 µM.
Work on “[Bis(aminomethyl)dimethylsilane]tetrachloroplatinum(IV), CHEMBL2146190” yielded a GI50 of 3.78 µM.
“[Bis(aminomethyl)diethylsilane]tetrachloroplatinum(IV), CHEMBL2146203” gave a GI50 of 0.916 µM.
Work on “[Bis(aminomethyl)pentamethylenesilane]tetrachloropaltinum(IV), CHEMBL2146204” yielded a GI50 of 1.79 µM.
In the case of “[Bis(aminomethyl)ethylmethylsilane]tetrachloroplatinum(IV), CHEMBL2146192”, the GI50 is reported as 1.69 µM.
CHLOROTRIPHENYLSTANNANE, CHEMBL515580 showed a GI50 of 0.0256 µM.
“[Bis(aminomethyl)dimethylsilane]dichloroplatinum (II), CHEMBL2146201” was tested, and the GI50 was 16.5 µM.
In the case of CISPLATIN, CHEMBL11359, the GI50 is reported as 5.56 µM.
Work on “mu-(1,7-nanodiamine-N,N')bis-(cis-aminedichloroplatimum (II)), CHEMBL2146215” yielded a GI50 of 30.7 µM.
